The list is not random: actives were taken first. Their share in the collection is about 1.3%.
EPAC2 ag: agonists of human EPAC2 (RAPGEF4); EPAC2 activation, biochemical qHTS; response scale: 100% = 6.5 mM cAMP response; Potency, µM (series often up to 154 µM), without a hit: at the top dose activation, actives largely listed as activators; 360,000 tested, 0.079% active; also: nearly all actives have a fitted effect of over 50% in size
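Setup: EPAC2 100 nM, labeled Rap1B complex 250 nM, free GDP 50 uM. Compound titrations pinned in, brief spin, 5 min room temperature incubation. Kinetic fluorescence read over 30 min, normalized to 6.5 mM cAMP.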
EPAC2 antagonist: antagonists of human EPAC2 | Q8WZA2 | EPAC2 GEF exchange of Rap1B-BODIPY-GDP, fluorescence | Potency, µM (titrated, usually from 114 µM), for inactives: at the highest dose activity, negative = inhibition, hits mostly inhibitors | 360,000 tested, 0.18% active; also: % is scaled to controls: 0 for no effect and ±100 for the full control effect; nearly all actives have a fitted effect of over 45% in size
EPAC1 ag: agonists of human EPAC1. EPAC1 agonist qHTS, biochemical assay; response scale: 100% = response to 6.5 mM cAMP. Potency, µM (series often up to 154 µM), inactives show top-dose activation, usual class: activators. 360,000 tested, 0.073% active; also: nearly all actives have a fitted effect of over 60% in size
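Read-out is the fluorescence drop as BODIPY-GDP leaves Rap1B (480 nm excitation, 540 nm emission), recorded every 5 minutes over 30 minutes. Reactions held 100 nM EPAC1, 250 nM Rap1B–BODIPY-GDP and 50 uM GDP, with 6.5 mM cAMP setting full activation.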
USP1-UAF1 inh: USP1/UAF1 (human) deubiquitinase inhibition | O94782 | recombinant USP1/UAF1, Ub-Rhodamine cleavage fluorescence | Potency, µM (titrated, usually from 57.1 µM), inactives show top-dose activity change, negative = inhibition, actives largely listed as inhibitors | 390,000 tested, 0.23% active; also: % is scaled to controls: 0 for no effect and ±100 for the full control effect; nearly all actives have a fitted effect of over 60% in size
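1 nM enzyme complex + cpd, 15 min RT; start with Ub-Rho 150nM final; kinetic fluorescence ex 480/em 540, 6 reads q60 s. Buffer 50mM HEPES pH 7.8, 0.5mM EDTA, 0.1 mg/ml BSA, 1mM TCEP, 0.01% Tween-20.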
12-LOX inh: blocks human arachidonate 12S-lipoxygenase; purified 12hLO, xylenol orange hydroperoxide absorbance; Potency, µM (doses to about 108 µM), without a hit: at the top dose activity change, negative = inhibition, hits mostly inhibitors; 580,000 tested, 1.1% active; also: % is scaled to controls: 0 for no effect and ±100 for the full control effect
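Purified human 12hLO at 150 nM in 25 mM Hepes, 0.01% Triton X-100, pH 7.0, preincubated 15 min at room temperature with compound. Reaction started with 40 uM arachidonic acid, 30 min at room temperature. Hydroperoxide measured by Fe-xylenol orange, 573/405 nm absorbance ratio.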
EPAC1 antag: antagonists of human EPAC1; O95398; EPAC1 GEF assay, Rap1b-BODIPY-GDP exchange fluorescence; Potency, µM (doses to about 115 µM), inactives show at the top dose activity change, negative = inhibition, usual class: inhibitors; 360,000 tested, 0.14% active; AID 720709;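 also: plate controls were vehicle for no effect and positive control for full effect; nearly all actives have a fitted effect of over 50% in size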
Active calls of the source: *; ? = inconclusive; . = no result given; ! = not confirmed by another sample; [ ] = another dose, or the depositor's remark. Calls follow the shape of the dose curve; as a rule, active = well fitted curve in the direction sought with a large enough effect; inconclusive = small, poorly fitted or top-dose-only effect, or another doubt; inactive = no such curve, though single readings can be large; an effect the other way counts as inactive or inconclusive. Potency is read from the fitted curve at half-maximal effect.

SMILES	EPAC2 ag	EPAC2 antagonist	EPAC1 ag	USP1-UAF1 inh	12-LOX inh	EPAC1 antag
O=S(=O)(NCC(c1ccco1)N1CCc2ccccc21)c1ccccc1 (centres undefined)	15%	6%	100µM*	-23%	?	-2%
CCSc1oc(-c2ccccc2)nc1S(=O)(=O)c1ccc(F)cc1	.	.	.	.	10µM*	.
FC(F)(F)c1cccc(N2NC3(CCCCC3)NC2=S)c1	.	.	.	.	-9%	.
CC(C)N1CCN(S(=O)(=O)c2ccc3ccccc3c2)CC1	3%	-4%	-6%	-20%	0.79µM*	-21%
S=c1[nH]nc(COc2cccc3ccccc23)n1Cc1ccccc1	9%	3%	16%	-17%	?	2%
COc1cccc(C2C(C(=O)c3cc4ccccc4o3)=C(O)C(=O)N2c2cc(C)on2)c1OC (centres undefined)	29%	0%[57.1 µM]	4%	-10%	?	6%
N#Cc1ccccc1OCC(=O)Nc1nc(-c2ccccn2)cs1	6%	8%	7%	?	35µM*	-7%
COc1ccc(N=N/C(=C\O)C(=O)c2cccs2)cc1	25%	-12%	9%	-29%	35µM*	-10%
Brc1ccc(-c2noc(-c3cccnc3)n2)o1	.	.	.	.	-28%	.
CN(C)CCCNS(=O)(=O)c1ccc(N2CCN(Cc3ccc4c(c3)OCO4)CC2)c([N+](=O)[O-])c1	18%	0%	5%	-11%	2.8µM*	13%
COc1ccc(NC(=S)N/N=C2\CC(C)(C)Oc3ccc(O)cc32)cc1	3%	-11%	6%	-20%	32µM*	-2%
Cc1cc(S(=O)(=O)N2CCN(CC(=O)N(C)Cc3ccccc3)CC2)ccc1Br	5%	-2%	63µM*	-21%	?	-11%
CC(CC(=O)Nc1ccc(Cl)c(S(=O)(=O)N2CCOCC2)c1)c1ccccc1 (centres undefined)	1%	1%	22µM*	-16%	?	-23%
Cc1cc(C)c2c(N)c(-c3ccc(C#N)cc3)sc2n1	.	.	.	.	4µM*	.
CN1CCN(c2ccnc(-c3ccoc3)n2)CC1	.	.	.	.	22µM*	.
COc1cccc([C@H]2Nc3ccc(S(=O)(=O)Nc4cc(C)ccc4C)cc3[C@H]3C=CC[C@H]32)c1	.	.	.	?	-27%	.
Cc1oc(-c2ccccc2)nc1CC(=O)Nc1ccccc1I	.	.	.	.	-13%	.
Cc1ccc(-c2nn(-c3cccc(F)c3)cc2CN2CCN(c3ccccn3)CC2)o1	20%	-18%	9%	-7%	8.9µM*	-15%
O=C(/C=C(\O)c1ccccc1)C(=O)NNC(=O)c1ccccc1	1%	-4%	11%	-23%	3%	-21%
CC(C)N1C(=O)C(NC(=O)C(=O)NCCc2c[nH]c3ccc(F)cc23)c2ccccc21 (centres undefined)	.	.	.	.	-18%	.
Cc1nc(-c2ccc3c(c2)-c2ccccc2C3)cs1	.	.	.	.	0.32µM*	.
COc1ccccc1-n1c(SCC(=O)Nc2ccc(C)cc2)nc(O)cc1=O	6%	-4%	4%	-15%	0.32µM*!	-17%
CC(C)(C)N(CC#CCC(O)(c1ccccc1)c1ccccc1)CCO	2%	-1%	-3%	-6%	7.9µM*	-8%
C/C(=N\NC(N)=S)c1ccc2c(c1)OCCO2	16%	-1%	4%	-5%	?	-10%
Cc1c(C)c2cc(Cl)c(OCC(=O)NCc3cccnc3)cc2oc1=O	.	.	.	.	-3%	.
O=C(NCc1ccccn1)C1CC2CCC1C2 (centres undefined)	.	.	.	.	8%	.

Screening results (PubChem BioAssay)
